Source: PubChem BioAssay (National Center for Advancing Translational Sciences (NCATS))
A selection: hits, their analogues and other compounds. The true share with any hit is near 2.8%.
LDHA inh: inhibitors of human lactate dehydrogenase A. P00338. purified LDHA, NADH/diaphorase-resazurin fluorescence; stronger effect = lower value. activity change, % (values are at about 110 or 230 µM). 0.15% of 480,000 active. AID 1347041; in the data active means activity change below about -30%; inconclusive means mostly about -25% to -30%
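LDH5 2 nM; NADH 0.06 mM, pyruvate 0.2 mM; 200 mM Tris pH 7.4, EDTA, Tween-20; 5 min RT. Detection: diaphorase 0.133 mg/mL + resazurin 37 µM, fluorescence ex540/em590 at 0 and 20 min; normalized to enzyme-free and DMSO wells.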
DRD3 agonist: agonists of human D3 dopamine receptor | P35462 | AID 652048 | 0.58% of 410,000 active | max activation, % | D3R DiscoveRx beta-arrestin cells, luminescence, 90 min; in the data active means max activation above about 30%
Target sequence (P35462 whole entry, looked up): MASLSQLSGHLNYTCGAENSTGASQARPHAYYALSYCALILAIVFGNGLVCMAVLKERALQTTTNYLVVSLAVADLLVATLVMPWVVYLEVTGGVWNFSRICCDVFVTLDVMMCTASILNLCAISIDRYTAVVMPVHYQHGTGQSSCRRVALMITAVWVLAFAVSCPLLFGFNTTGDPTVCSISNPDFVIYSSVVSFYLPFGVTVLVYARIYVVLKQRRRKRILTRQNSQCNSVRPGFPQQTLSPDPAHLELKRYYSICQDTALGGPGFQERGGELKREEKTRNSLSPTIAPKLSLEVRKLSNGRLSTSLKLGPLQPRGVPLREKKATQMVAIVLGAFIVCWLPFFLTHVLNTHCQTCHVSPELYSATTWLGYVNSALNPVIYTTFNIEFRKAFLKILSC
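Cells at 1500/well, incubated overnight, then treated with pinned compounds (dopamine as control) for 90 min at 37 degrees C. DiscoveRx reagent added for 30 - 60 minutes at room temperature; luminescence read.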
RGS4 inhibitor: inhibitors of human regulator of G protein signaling 4; P49798; Transcreener GDP fluorescence polarization, RGS4-accelerated GTP hydrolysis; Potency, µM (doses to about 114 µM), usual class: inhibitors; 0.039% of 390,000 active; AID 504845; active means well fitted inhibition curve with a large enough effect; inconclusive means small, poorly fitted or top-dose-only effect; inactive means no such curve, though single readings can be large or run the other way; further: nearly all actives have a fitted effect of over 75% in size
Target sequence (P49798 whole entry, looked up): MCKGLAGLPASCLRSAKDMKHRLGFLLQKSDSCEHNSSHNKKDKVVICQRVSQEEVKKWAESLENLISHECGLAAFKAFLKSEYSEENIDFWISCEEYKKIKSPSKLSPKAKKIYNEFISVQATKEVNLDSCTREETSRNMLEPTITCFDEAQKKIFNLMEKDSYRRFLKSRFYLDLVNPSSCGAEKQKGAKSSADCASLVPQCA
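MLSMR compounds (23 nl, pin-transferred) preincubated 10 min at room temperature with a 500nM (2x) first reagent, then RGS4 at 900nM (2x) plus Transcreener GDP mix added; fluorescence polarization (620/688 nm) read before and after 90 min at 30 °C.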
DRD3 antagonist: antagonists of human D3 dopamine receptor; P35462; D3R cells, DiscoveRx beta-arrestin luminescence, antagonist mode; stronger effect = lower value; max response, negative = inhibition, %; 2.5% of 360,000 active; AID 652054; in the data active means max response below about -50%; inconclusive means no clear call, values can overlap the other calls
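Cells expressing the human receptor were seeded at 1500 cells/well, incubated overnight at 37 degrees C in 5% CO2, then exposed to library compounds with dopamine controls for 90 minutes at 37 degrees C before luminescent detection.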
PI4K2A inh: PI4K2A (human) kinase inhibition. Q9BTU6. purified PI4K2A, ADP-Glo luminescence, 1 h; stronger effect = lower value. activity change, negative = inhibition, % at 76.9 µM. 0.13% of 420,000 active. AID 1346378; in the data active means activity change below about -50%; inconclusive means mostly about -30% to -49%
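PI4K2A activity was measured by ADP-Glo luminescence: enzyme (4 ug/mL stock) and phosphatidylinositol (1.2 mM stock) in Tris pH 7.5/MgCl2/EGTA/Triton X-100 buffer were reacted with ATP (300 microM stock) for one hour at ambient temperature.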
Akt phos inh: inhibitors of Akt phosphorylation; Neuro2A IGF-stimulated pAkt S473 HTRF, 20 min; stronger effect = lower value; activity change, % for hits at 50 µM; 0.32% of 360,000 active; AID 651550; in the data active means activity change below about -80%; inconclusive means mostly about -51% to -80%
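Neuro2A cells in DMEM with 0.5% FBS, overnight at 37 deg C, given compound at single 50 µM final, then IGF (6 nM final) for 20 min at 37 deg C. Lysed; phospho-Akt Ser473 by HTRF after 24 h, 665/615 ratio.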
Numbers stand for hits; i = inactive; ? = inconclusive; nt = not tested or not shown; [ ] = another dose, or the depositor's remark.

SMILES	LDHA inh	DRD3 agonist	RGS4 inhibitor	DRD3 antagonist	PI4K2A inh	Akt phos inh
COc1ccc(S(=O)(=O)N2CCCCCC2)cc1C(=O)OCC(=O)NC(C)(C)C	i	39	i	i	i	i
CCN(C(=O)CN1CCN(C)CC1)c1cccc2ccccc12	-36	i	i	?	i	i
CSc1nn(Cc2cccc(F)c2)c(N(C(C)=O)C(C)=O)c1S(=O)(=O)c1ccccc1	-32	i	i	nt	i	nt
Cc1ccn2c(CNCCn3cccn3)c(C(=O)N3CCCCCC3)nc2c1	i	i	i	i	i	i
Cc1ccc(S(=O)(=O)Nc2ccc3c(c2)nc(CCN2CCN(c4ccccn4)CC2)n3C)cc1	i	i	i	-61.2	i	i
O=S(CCN1CCc2ccccc2C1)c1ccccc1 (stereo not drawn)	i	nt	nt	nt	nt	nt
CCCc1[nH]n(-c2ccc([N+](=O)[O-])cc2)c(=O)c1C=NCCc1c[nH]c2ccccc12	i	i	i	i	i	i
CCOC(=O)c1cnc2cc3c(cn2c1=O)CCCC3	i	i	i	i	i	i
COc1ccc(CCC(C)NCc2cccc(Br)c2)cc1 (stereo not drawn)	i	i	i	-68.3	i	i
COc1ccc(/C=N/Nc2nnc(C)n2N)cc1OC(C)=O	i	i	i	-56	?	i
CCC(c1nnnn1C1CCCC1)N1CCN(Cc2ccccc2)CC1 (stereo not drawn)	i	i	i	-65.2	i	i
CCOc1ccc(NC(=O)CNC(=O)c2ccc(OC)c(OC)c2)cc1	i	i	i	-54.0	i	i
COc1ccc(NC(=O)NC(C)(C(F)(F)F)C(F)(F)F)cc1	i	i	i[11.4 µM]	i	i	i
Cc1ccc(C2C(C(=O)c3cc4ccccc4o3)=C(O)C(=O)N2CCN2CCOCC2)o1 (stereo not drawn)	i	i	i	-56	i	i
COc1ccc(C(=O)c2c(-c3ccc(OC)cc3)oc3ccc(-c4ccc(OC)nc4)cc23)cc1	i	i	i	i	i	i
O=C(NCc1cccnc1)c1ccc2sc([C@H]3C[C@H](O)[C@@H](CO)O3)nc2c1	i	i	nt	-69	i	i
COc1ccc(/C=N/n2c(C)nc3ccccc3c2=O)cc1	i	i	i	i	i	i
COc1ccc(S(=O)(=O)N(CCCN2CCOCC2)Cc2cccc3ccccc23)cc1	i	i	i	-85.5	i	i
CCN1C(=O)c2ccccc2S(=O)c2ccc(C(=O)NCCN(CC(C)C)CC(C)C)cc21 (stereo not drawn)	i	i	i	-65	i	i
CCOc1ccc(Nc2cc(C)nc(-n3nc(C)cc3C)n2)cc1	i	i	i	-52.3	i	i
COc1ccc(Nc2cc(C)c3cc(C)ccc3n2)cc1	i	nt	nt	nt	nt	nt
COc1ccc2oc(C(=O)N3CCN(C(c4ccccc4)c4ccccc4)CC3)c(C)c2c1	i	i	i	i	i	i
COc1cc(OC)c2c(-c3ccccc3)cc(=O)oc2c1C(CCN1CCCC(C)C1)c1ccc2c(c1)OCO2 (stereo not drawn)	i	i	i	-70	i	i
CCCCCCCC/C=C\CCCCCCCC(=O)NCCc1ccc(O)c(O)c1	i	211.1	?	i	i	i
CCOC(=O)Cn1c(-c2cccnc2)nc(-c2ccccc2)c1-c1ccccc1	i	i	i	i	i	i
SMILES	LDHA inh	DRD3 agonist	RGS4 inhibitor	DRD3 antagonist	PI4K2A inh	Akt phos inh
COc1ccc(CN2CCN(Cc3cccc(Oc4ccccc4)c3)CC2)c(OC)c1OC	i	i	i	-70	i	i
CCc1nnc(N/N=C/c2ccccc2Cl)n1N	i	i	i	-63.2	i	i
CCOc1ccc(-c2csc(-c3c(C)c(C)nn(C)c3=O)n2)cc1	i	nt	nt	nt	nt	nt
O=C(NCCN1CCN(c2cccc(Cl)c2)CC1)Nc1ccccc1	i	i	i	-91	i	i
O=C(CCc1ccco1)OCC(=O)c1ccc2c(c1)OCO2	i	nt	nt	nt	nt	nt
c1ccc(SCc2nc(-c3ccc(C4CCCCC4)cc3)cs2)cc1	i	nt	nt	nt	nt	nt
Cc1ccc(C2/C(=C(\O)c3ccc4c(c3)OCCO4)C(=O)C(=O)N2CCc2ccccc2)cc1 (stereo not drawn)	i	nt	nt	nt	nt	nt
COc1ccc(OC)c(-c2csc(NC(=O)Cc3ccccc3F)n2)c1	i	i	i	i	i	i
CN(CC(=O)N1CCc2ccccc2C1)S(=O)(=O)c1ccc(Br)cc1	i	nt	nt	nt	nt	nt
O=C(CSc1ncnc2sc3c(c12)CCCCC3)NCc1ccco1	i	i	i	i	i	i
C(=N\n1cnnc1)/c1ccc(OCc2cccc3ccccc23)cc1	i	i	i	i	i	-134.4%
c1ccc(CCCN2CCN(c3ccccc3)CC2)cc1	i	i	i	-64	i	i
O=C(c1cc(-c2ccccc2)nc2ccccc12)N1CCN(c2ccccc2O)CC1	i	i	i	i	i	i
Cc1nnc(N2C(=O)C(O)=C(C(=O)c3ccco3)C2c2ccc(C(C)(C)C)cc2)s1 (stereo not drawn)	i	i	i	-83.1	i	i
O=C(Nc1ccccc1)c1ccc2nc(-c3ccco3)c(-c3ccco3)nc2c1	i	i	?	i	-51	i
COc1ccccc1CNCC(O)(c1ccc(Cl)cc1)c1ccc(Cl)cc1	i	i	i	-83	i	i
O=C(Nc1cc(Cl)ccc1Cl)c1ccco1	i	i	i	i	i	i
O=C1CCCN1C(=O)COc1cc(F)ccc1[N+](=O)[O-]	i	i	i	i	i	i
CCOC(=O)CSC1=C(C#N)C(=O)NC(c2ccc(OC)c(OC)c2)S1 (stereo not drawn)	i	i	?	-66.8	i	i
COc1cc(C(=O)Nc2c(NCc3ccccc3)c3ccccc3oc2=O)cc(OC)c1OC	i	nt	nt	nt	nt	nt
CC1CC(C)CN(CCOCCSc2ccc(Cl)cc2)C1 (stereo not drawn)	i	i	i	-80	i	i
O=C(COC(=O)c1ccccc1NCCO)NCCC1=CCCCC1	i	i	i	-64	i	i
Cc1cn2c(N)c(/C=C3\C=Nc4ccccc43)c(=O)nc2s1	i	i	i	i	i	i
CN1CCS/C1=C\C=C1/SC(=S)N(CC(=O)O)C1=O	i	i	i	-68	i	i
O=C(NCC1(N2CCCCC2)CCCCC1)c1cccc(NC(=O)c2cccs2)c1	i	nt	nt	nt	nt	nt
CCNC(=O)c1ccccc1SCC	i	nt	nt	nt	nt	nt
CCSc1cc(C2C(C#N)=C(N)OC(C)=C2C(=O)OC)c(C)o1 (stereo not drawn)	i	i	i	-67.2	i	i
O=C(COC(=O)c1nc(-c2ccccc2)n(-c2ccccc2)n1)Nc1ccc(Cl)cc1	i	nt	nt	nt	nt	nt
